NPSR antagonist = qHTS Assay for Antagonists of the Neuropeptide S Receptor: cAMP Signal Transduction; Potency, µM (top dose mostly 38.3 µM), for inactives: top-dose activity change, negative = inhibition, actives largely listed as inhibitors; CHO-NPSR cells, cAMP TR-FRET, antagonist mode; Q6W5P4; AID 1461, 2008; 220,000 compounds, 1% hits; also: potency is read from the fitted curve at half-maximal effect; nearly all actives have a fitted effect of over 50% in size
Target sequence (Q6W5P4 whole entry, looked up): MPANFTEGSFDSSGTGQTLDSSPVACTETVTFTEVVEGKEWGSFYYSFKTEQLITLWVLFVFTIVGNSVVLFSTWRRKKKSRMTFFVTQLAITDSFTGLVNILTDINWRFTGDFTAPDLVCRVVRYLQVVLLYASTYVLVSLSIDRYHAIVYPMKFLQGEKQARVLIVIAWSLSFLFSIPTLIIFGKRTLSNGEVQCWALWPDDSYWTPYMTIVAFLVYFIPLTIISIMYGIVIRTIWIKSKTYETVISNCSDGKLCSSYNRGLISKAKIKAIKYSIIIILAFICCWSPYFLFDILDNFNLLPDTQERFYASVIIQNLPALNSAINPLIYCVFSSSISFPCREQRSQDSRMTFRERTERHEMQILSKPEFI
IMPase Li inh = qHTS Assay for Identifying the Cell-Membrane Permeable IMPase Inhibitors: Potentiation with Lithium | CHO-M1 cells, IP1 TR-FRET (IP-One), carbachol + lithium | Potency, µM (highest dose often 59.4 µM), inactives show top-dose activity, negative = IMPase inhibition, actives largely listed as inhibitors | 210,000 compounds, 0.35% hits | AID 1457, 2008;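 also: IP1 builds up when IMPase is blocked and the TR-FRET signal falls; potency is read from the fitted curve at half-maximal effect; plate controls were basal vehicle for no effect and high inhibitor control for full effect; nearly all actives have a fitted effect of over 50% in size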
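Steps: plate 2000 CHO-M1 cells per well and culture 16–30 h; add compound and lithium; incubate 30 min, 37C; add d2-IP1 tracer and Eu cryptate anti-IP1 antibody in lysis buffer; read after 10 min at room temperature.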
IMPase inh = qHTS Assay for Identifying the Cell-Membrane Permeable IMPase Inhibitors | Inositol monophosphatase 1 (Rattus norvegicus), P97697 | CHO-M1 cells, IP1 accumulation, HTRF TR-FRET ratio | inhibition (IP1 accumulation), % at 46.1 µM | 120,000 tested, under 10 active; active = well fitted curve in the direction sought with a large enough effect in the signal ratio, not every such curve was filed as active; inconclusive = small, poorly fitted or top-dose-only effect, or a change in a side signal; inactive = no such curve, though single readings can be large or run the other way; the % refers to the signal ratio;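 also: cells stimulated with carbachol in lithium chloride buffer; plate controls were DMSO basal wells for no effect and reference inhibitor wells for full effect; higher means more IMPase inhibition seen as more IP1 and lower FRET ratio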
Target sequence (P97697 whole entry, looked up): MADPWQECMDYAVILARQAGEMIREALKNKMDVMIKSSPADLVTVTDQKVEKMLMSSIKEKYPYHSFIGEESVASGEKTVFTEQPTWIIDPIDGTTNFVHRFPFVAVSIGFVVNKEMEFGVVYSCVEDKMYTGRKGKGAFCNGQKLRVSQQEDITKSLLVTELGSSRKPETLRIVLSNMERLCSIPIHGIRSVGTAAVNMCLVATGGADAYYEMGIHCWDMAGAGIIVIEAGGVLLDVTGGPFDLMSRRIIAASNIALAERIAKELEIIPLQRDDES
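Elevated IP1 in lysates lowers TR-FRET signal (665/620 ratio and 620 channel reported). Cells were CHO-M1, given carbachol (50 uM as added) plus 50mM LiCl, pH 7.4, 30 min, 37C; compounds titrated up to 46 uM; AC50 by Hill equation.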
* hit, by the source's call; [ ] = another dose, or the depositor's remark. The full list was thinned out, with hits kept by preference. Unless noted, calls follow the shape of the dose curve; as a rule, active = well fitted curve in the direction sought with a large enough effect; inconclusive = small, poorly fitted or top-dose-only effect, or another doubt; inactive = no such curve, though single readings can be large; an effect the other way counts as inactive or inconclusive. Unless noted, % is scaled to controls: 0 for no effect and ±100 for the full control effect.

What do the screens show for `CCOC(=O)CSc1c(-c2ccc(Cl)cc2)[nH]c2ccccc12`?
NPSR antagonist: -48%; IMPase Li inh: 7%

Results for CCCCCCCCCn1c2c(c(=N)c3c1CCC3)CCC2 ?
NPSR antagonist: 7.9µM*; IMPase Li inh: 30%; IMPase inh: 30

How did N#Cc1sc2nc(-c3ccccc3)cc(-c3ccco3)c2c1N do in these assays?
NPSR antagonist: -1%[46.1 µM]; IMPase Li inh: -11%[38.3 µM]; IMPase inh: 5[1.84 µM]

What do the screens show for `CCOC(=O)CC1C(=O)NCCN1c1nc2c(C)cccn2c(=O)c1/C=C1\SC(=S)N(CC(C)C)C1=O` (centres undefined)?
NPSR antagonist: 10µM*

Results for COc1ccc(NC(=O)C(Cl)=C(Cl)Cl)cn1 ?
NPSR antagonist: 6%; IMPase Li inh: 4%

What do the screens show for `O=C(O)c1ccc(N=NNc2cccc([N+](=O)[O-])c2)cc1`?
NPSR antagonist: -23%; IMPase Li inh: -7%

What do the screens show for `CC(C)NC(=O)N1CCCC2(CCN(C(=O)c3csnn3)CC2)C1`?
IMPase Li inh: 1%

What do the screens show for `COC(=O)c1sc(NC(=O)c2ccco2)nc1C`?
NPSR antagonist: -16%[46.1 µM]; IMPase Li inh: 10µM*; IMPase inh: -3

How did CCOCCCNc1nc2c(C)cccn2c(=O)c1/C=C1\SC(=S)N(CC(C)C)C1=O do in these assays?
NPSR antagonist: -1%[46.1 µM]; IMPase Li inh: 2%[38.3 µM]; IMPase inh: 2

How did N#Cc1c(N)[nH]c(=S)c(C#N)c1-c1ccccc1 do in these assays?
NPSR antagonist: 27%[46.1 µM]; IMPase Li inh: 13µM*; IMPase inh: inconclusive

What do the screens show for `O=C(O)C[C@@H]1CCCc2ccccc2[C@H]1O`?
IMPase inh: -2

Results for COC(=O)[C@@]1(Cc2ccc(OC)cc2)[C@H]2c3cc(C(=O)N(C)C)n(Cc4cc(C)n(C)n4)c3C[C@H]2CN1C(=O)c1ccccc1 ?
IMPase Li inh: -9%

What do the screens show for `Cc1cc(Oc2ccc(=O)n(C)n2)nc(=S)[nH]1`?
NPSR antagonist: 3%; IMPase Li inh: -11%

What do the screens show for `O=C(NNc1c2ccccc2nc2ccccc12)C(O)c1ccccc1` (centres undefined)?
NPSR antagonist: 10µM*

How did CCSc1cnn(-c2ccccc2)c(=O)c1SCC do in these assays?
NPSR antagonist: 13µM*; IMPase Li inh: 10µM*; IMPase inh: inconclusive

Results for S=c1nc[nH]c2c1[nH]c1ccc(Cl)cc12 ?
NPSR antagonist: -17%

Results for O=C(O)Cc1sc(-c2cccnc2)nc1-c1ccc(Br)cc1 ?
NPSR antagonist: -29%; IMPase Li inh: -16%

Results for Cn1c(-c2ccc(C=O)s2)nc2c3ccccc3c3ccccc3c21 ?
NPSR antagonist: 14%[46.1 µM]; IMPase Li inh: 13µM*; IMPase inh: -8

How did CN(C)c1ccc(/C=C2\C(=N)N3C(=NC2=O)Sc2cc(S(C)(=O)=O)ccc23)cc1 do in these assays?
NPSR antagonist: -16%

How did CC[C@H]1C(c2cccc(C)c2)=NN(c2ccccc2)[C@@H]1CO do in these assays?
IMPase Li inh: -16%

What do the screens show for `COc1ccccc1-c1c(C)nn2c(N3CCCCCC3)cc(C)nc12`?
NPSR antagonist: 10µM*; IMPase Li inh: 17%; IMPase inh: -3

What do the screens show for `CCCCCCCCCCCCCCC/C=C/[C@@H](O)[C@H](NC(=O)CCCCCCCCCCCCC)OC` (tested in a mixture with another compound)?
NPSR antagonist: -1%[46.1 µM]; IMPase Li inh: -9%

How did CCN(CC)c1ccc2c(Cl)c(Br)c(=O)oc2c1 do in these assays?
NPSR antagonist: 3.2µM*; IMPase Li inh: inconclusive; IMPase inh: inconclusive

What do the screens show for `CC1(C)CC(=O)C(C(=O)C2CCN(S(=O)(=O)c3ccccc3)CC2)C(=O)C1`?
NPSR antagonist: -4%; IMPase Li inh: -6%

How did O=C(/C=C/c1ccccc1Cl)c1ccc(O)cc1 do in these assays?
NPSR antagonist: 7%

What do the screens show for `CCOc1ccc2nc(NC(=O)CSc3nc(-c4ccccc4)c(C#N)c(=O)[nH]3)sc2c1`?
NPSR antagonist: -31%; IMPase Li inh: inconclusive

What do the screens show for `O=C(O)Cc1sc(-c2ccccc2Cl)nc1-c1ccccc1`?
NPSR antagonist: -47%; IMPase Li inh: 5µM*

What do the screens show for `Nc1nc(Cl)nc2ccc(Br)cc12`?
NPSR antagonist: 5%; IMPase Li inh: -19%

What do the screens show for `COc1nc(C)nc2c1sc(=S)n2C`?
NPSR antagonist: 0%[46.1 µM]; IMPase Li inh: 22µM*; IMPase inh: 2

Results for COc1cc(C2C(C(=O)c3ccc(C)o3)=C(O)C(=O)N2c2cc(C)on2)cc(Br)c1O (centres undefined) ?
NPSR antagonist: -20%[46.1 µM]; IMPase Li inh: 3%[38.3 µM]; IMPase inh: -3

What do the screens show for `CC(C)(C)CC(=O)Nc1cccc(-c2cn3cccnc3n2)c1`?
NPSR antagonist: 9%; IMPase Li inh: 2%

How did COC(=O)c1cc(-c2ccc3ccccc3c2)[nH]c(=O)c1C#N do in these assays?
IMPase Li inh: 1%

How did S=C(S)NCCN1CCNCC1 do in these assays?
IMPase Li inh: 2%

Results for C=CCOc1ccc(C2C(C(=O)c3ccco3)=C(O)C(=O)N2CCCN(CC)CC)cc1 (centres undefined) ?
NPSR antagonist: -2%[46.1 µM]; IMPase inh: 6

What do the screens show for `CCOC(=O)c1sc2nc(C3CC3)cc(-c3ccc(F)cc3)c2c1N`?
NPSR antagonist: -12%[46.1 µM]; IMPase Li inh: 11µM*; IMPase inh: -7

Results for O=C1COC(c2ccccc2O)=NN1CCCN1CCCC1 ?
IMPase Li inh: -6%

Results for CCN1C(=O)C2(C(C(=O)c3cc4ccccc4o3)=C(O)C(=O)N2CCCN2CCOCC2)c2ccccc21 (centres undefined) ?
NPSR antagonist: 7.9µM*

Results for Cc1c(C(=O)NN2CCCCC2)nn(-c2ccc(Cl)cc2Cl)c1-c1ccc(I)cc1 ?
NPSR antagonist: 10µM*

How did O=C1c2cccc3c([N+](=O)[O-])ccc(c23)C(=O)N1c1ccc(Cl)cn1 do in these assays?
NPSR antagonist: 5µM*; IMPase Li inh: 31%[38.3 µM]; IMPase inh: -1

What do the screens show for `CNC(=O)NC(=O)COC(=O)c1ccccc1OCc1ccccc1`?
NPSR antagonist: -8%; IMPase Li inh: 3%

What do the screens show for `Cc1ccc2nc(-c3ccc(N)cc3)sc2c1`?
NPSR antagonist: 33%

What do the screens show for `COc1ccc(N2CCN(C(=O)NC3CC(=O)N(c4ccc(OC)cc4)C3)CC2)cc1` (centres undefined)?
NPSR antagonist: 4%; IMPase Li inh: 0%

Results for CSc1ccccc1NC(=O)c1cc(-c2cccnc2)nc2ccc(Br)cc12 ?
NPSR antagonist: -16%; IMPase Li inh: -17%

What do the screens show for `CCNc1nc(NC(C)C)nc(N(C#N)Cc2ccccc2)n1`?
NPSR antagonist: inconclusive; IMPase Li inh: 26%[38.3 µM]; IMPase inh: 4

Results for CCc1c(C)nc2cc(-c3ccc(OC)c(OC)c3)nn2c1NCC1CC1 ?
NPSR antagonist: 13µM*; IMPase Li inh: 11%[38.3 µM]; IMPase inh: 24
